Laboratory results published in the supplement of paper PMC11732987, “Enantioselective OTUD7B fragment discovery through chemoproteomics screening and high-throughput optimisation” (Communications Chemistry, 2025).

Assays:
Experiment in all cases: log2 ratio of Biotin-Ahx-Ub-VS probe labelling (fragment/DMSO); higher = less target engagement (more negative = stronger competition), active = hit call of the paper (q ≤ 0.05, log2 ratio ≤ -1)
Settings in all cases: compound concentration: 200 uM; treatment time: 3 h
USP34 = USP34 (UniProt Q70CQ2)
Chain of USP34 (Q70CQ2 whole entry, the tested form may be a part): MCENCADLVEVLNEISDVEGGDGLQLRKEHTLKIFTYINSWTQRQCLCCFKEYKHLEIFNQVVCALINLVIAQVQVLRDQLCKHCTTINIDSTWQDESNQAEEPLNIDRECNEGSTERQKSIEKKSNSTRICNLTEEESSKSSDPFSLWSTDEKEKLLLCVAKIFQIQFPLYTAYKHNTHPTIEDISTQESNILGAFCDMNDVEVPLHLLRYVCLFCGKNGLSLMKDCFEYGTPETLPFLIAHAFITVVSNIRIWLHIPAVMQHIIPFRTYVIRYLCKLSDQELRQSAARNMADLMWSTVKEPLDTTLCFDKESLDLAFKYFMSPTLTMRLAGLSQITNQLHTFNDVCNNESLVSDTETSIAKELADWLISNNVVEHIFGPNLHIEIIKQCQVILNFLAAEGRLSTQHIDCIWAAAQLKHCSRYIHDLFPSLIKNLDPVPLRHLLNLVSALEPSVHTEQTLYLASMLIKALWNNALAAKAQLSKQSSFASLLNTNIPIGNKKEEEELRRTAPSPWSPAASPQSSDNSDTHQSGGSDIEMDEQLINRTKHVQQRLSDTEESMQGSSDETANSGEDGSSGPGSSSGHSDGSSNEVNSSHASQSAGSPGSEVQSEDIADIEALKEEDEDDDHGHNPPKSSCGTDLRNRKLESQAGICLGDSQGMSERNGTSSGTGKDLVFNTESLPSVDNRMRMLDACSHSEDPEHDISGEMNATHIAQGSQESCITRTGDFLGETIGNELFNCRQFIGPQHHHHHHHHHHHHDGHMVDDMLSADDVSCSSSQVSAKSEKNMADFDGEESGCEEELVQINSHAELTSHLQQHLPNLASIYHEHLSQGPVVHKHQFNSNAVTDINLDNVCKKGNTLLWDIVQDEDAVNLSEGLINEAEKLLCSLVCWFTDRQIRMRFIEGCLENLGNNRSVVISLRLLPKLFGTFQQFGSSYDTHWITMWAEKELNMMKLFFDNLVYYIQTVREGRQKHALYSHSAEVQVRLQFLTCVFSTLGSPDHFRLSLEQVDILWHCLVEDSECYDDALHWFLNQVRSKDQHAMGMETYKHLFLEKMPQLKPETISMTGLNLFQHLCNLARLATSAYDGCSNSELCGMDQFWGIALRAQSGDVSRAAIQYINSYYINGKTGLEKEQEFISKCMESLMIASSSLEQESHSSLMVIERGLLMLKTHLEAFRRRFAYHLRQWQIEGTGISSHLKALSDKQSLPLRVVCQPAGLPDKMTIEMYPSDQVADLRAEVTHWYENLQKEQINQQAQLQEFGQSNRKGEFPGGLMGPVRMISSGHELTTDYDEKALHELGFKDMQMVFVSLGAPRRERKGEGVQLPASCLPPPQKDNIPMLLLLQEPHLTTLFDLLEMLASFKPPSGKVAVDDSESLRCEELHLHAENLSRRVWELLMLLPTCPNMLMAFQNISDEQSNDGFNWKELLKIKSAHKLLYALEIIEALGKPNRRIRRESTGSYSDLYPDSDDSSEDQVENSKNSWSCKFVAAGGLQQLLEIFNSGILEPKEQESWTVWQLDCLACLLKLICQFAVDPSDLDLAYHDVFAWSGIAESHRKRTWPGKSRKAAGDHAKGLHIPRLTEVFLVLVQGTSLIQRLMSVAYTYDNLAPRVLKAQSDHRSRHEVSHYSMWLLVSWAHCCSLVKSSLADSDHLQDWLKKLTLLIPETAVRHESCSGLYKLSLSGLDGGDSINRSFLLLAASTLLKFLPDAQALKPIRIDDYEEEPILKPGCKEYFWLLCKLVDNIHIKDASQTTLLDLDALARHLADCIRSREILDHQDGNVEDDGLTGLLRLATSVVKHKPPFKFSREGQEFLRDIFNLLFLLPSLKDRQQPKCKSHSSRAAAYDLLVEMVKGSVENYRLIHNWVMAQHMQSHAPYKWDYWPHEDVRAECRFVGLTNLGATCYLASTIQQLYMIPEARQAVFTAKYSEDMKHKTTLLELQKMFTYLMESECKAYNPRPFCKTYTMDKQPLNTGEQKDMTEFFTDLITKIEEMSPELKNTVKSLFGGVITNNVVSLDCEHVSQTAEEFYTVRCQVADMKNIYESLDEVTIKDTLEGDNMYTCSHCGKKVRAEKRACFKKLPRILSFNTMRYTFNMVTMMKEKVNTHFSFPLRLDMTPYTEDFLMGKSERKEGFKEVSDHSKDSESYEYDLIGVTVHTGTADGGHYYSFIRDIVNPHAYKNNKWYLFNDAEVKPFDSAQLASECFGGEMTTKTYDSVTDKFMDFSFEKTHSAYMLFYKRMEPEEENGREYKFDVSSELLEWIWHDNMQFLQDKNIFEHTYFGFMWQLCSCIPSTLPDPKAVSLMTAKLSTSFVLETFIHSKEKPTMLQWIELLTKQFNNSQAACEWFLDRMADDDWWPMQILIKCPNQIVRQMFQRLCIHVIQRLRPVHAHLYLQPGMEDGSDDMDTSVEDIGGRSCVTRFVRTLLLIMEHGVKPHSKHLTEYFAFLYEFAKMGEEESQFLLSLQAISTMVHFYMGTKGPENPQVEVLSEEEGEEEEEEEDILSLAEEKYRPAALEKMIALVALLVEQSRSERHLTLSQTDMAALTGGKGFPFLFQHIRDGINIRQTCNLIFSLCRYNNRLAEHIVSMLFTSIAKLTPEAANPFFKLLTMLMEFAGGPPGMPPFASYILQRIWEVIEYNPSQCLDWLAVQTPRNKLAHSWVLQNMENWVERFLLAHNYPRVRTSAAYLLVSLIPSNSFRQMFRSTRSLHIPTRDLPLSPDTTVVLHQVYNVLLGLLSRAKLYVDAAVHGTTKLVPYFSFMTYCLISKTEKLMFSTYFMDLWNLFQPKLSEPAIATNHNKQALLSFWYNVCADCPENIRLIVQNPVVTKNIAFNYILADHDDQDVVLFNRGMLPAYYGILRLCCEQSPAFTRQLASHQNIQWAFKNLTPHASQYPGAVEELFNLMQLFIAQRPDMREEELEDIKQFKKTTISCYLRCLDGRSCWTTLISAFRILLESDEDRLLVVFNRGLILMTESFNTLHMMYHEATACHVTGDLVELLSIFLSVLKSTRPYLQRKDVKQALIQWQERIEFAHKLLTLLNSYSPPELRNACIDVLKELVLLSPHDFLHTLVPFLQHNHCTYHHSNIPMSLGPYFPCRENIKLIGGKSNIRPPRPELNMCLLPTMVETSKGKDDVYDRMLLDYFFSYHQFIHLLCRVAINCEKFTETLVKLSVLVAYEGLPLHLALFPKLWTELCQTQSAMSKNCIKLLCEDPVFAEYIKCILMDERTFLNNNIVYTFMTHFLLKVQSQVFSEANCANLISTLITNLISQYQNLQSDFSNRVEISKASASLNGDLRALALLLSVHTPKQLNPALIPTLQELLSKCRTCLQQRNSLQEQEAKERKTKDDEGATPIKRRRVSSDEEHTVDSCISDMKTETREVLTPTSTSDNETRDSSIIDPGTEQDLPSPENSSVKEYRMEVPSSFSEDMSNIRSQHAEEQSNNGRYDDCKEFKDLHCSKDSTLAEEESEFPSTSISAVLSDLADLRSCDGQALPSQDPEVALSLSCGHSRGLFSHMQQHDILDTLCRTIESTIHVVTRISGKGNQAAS
In short: (§1)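 Fragment (200 µM) or vehicle was incubated for 3 h with triplicate HEK293T lysate samples of 495 µg, which were then treated with Biotin-Ahx-Ub-VS at 0.5 µM final for 1 h. Labelled DUBs were enriched on NeutrAvidin, digested with LysC and trypsin, and analysed by diaPASEF LC-MS/MS. Values are average log2 fragment/vehicle ratios from an unpaired t-test on global-median-normalised Spectronaut label-free quantities, using proteins with ≥2 unique peptides.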

USP36 = target: T1, USP36 (UniProt Q9P275)
T1 sequence (whole entry): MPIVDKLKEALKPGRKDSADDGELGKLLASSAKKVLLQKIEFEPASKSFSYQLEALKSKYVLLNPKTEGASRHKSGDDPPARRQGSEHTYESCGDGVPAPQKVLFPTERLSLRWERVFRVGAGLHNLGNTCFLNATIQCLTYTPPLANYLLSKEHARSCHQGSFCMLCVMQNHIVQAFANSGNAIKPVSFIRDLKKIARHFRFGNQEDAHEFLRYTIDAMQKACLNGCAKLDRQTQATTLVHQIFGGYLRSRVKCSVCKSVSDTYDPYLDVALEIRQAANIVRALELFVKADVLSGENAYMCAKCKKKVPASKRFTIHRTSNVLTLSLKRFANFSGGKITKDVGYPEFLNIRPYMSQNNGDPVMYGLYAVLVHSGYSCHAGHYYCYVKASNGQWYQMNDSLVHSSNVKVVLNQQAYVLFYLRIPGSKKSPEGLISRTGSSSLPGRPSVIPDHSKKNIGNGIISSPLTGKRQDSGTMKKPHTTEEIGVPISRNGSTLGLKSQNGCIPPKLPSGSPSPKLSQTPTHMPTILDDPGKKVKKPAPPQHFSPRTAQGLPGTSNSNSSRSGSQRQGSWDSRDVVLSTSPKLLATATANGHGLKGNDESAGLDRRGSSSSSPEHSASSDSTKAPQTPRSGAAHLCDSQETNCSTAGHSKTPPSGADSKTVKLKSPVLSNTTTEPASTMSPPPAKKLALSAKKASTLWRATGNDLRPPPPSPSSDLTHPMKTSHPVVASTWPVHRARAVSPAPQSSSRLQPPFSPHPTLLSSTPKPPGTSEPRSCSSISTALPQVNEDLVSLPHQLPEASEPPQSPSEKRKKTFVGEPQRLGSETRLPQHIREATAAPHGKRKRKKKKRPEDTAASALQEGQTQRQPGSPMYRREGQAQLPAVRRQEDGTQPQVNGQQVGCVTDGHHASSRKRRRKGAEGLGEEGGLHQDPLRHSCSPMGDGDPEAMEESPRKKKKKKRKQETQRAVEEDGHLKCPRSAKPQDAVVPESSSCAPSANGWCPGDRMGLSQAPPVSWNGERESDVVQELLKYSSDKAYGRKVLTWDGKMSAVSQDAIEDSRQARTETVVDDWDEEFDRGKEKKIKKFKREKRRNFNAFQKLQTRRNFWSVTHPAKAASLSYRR
In short: as §1

USP38 = target: T2, USP38 (UniProt Q8NB14)
T2 sequence (whole entry): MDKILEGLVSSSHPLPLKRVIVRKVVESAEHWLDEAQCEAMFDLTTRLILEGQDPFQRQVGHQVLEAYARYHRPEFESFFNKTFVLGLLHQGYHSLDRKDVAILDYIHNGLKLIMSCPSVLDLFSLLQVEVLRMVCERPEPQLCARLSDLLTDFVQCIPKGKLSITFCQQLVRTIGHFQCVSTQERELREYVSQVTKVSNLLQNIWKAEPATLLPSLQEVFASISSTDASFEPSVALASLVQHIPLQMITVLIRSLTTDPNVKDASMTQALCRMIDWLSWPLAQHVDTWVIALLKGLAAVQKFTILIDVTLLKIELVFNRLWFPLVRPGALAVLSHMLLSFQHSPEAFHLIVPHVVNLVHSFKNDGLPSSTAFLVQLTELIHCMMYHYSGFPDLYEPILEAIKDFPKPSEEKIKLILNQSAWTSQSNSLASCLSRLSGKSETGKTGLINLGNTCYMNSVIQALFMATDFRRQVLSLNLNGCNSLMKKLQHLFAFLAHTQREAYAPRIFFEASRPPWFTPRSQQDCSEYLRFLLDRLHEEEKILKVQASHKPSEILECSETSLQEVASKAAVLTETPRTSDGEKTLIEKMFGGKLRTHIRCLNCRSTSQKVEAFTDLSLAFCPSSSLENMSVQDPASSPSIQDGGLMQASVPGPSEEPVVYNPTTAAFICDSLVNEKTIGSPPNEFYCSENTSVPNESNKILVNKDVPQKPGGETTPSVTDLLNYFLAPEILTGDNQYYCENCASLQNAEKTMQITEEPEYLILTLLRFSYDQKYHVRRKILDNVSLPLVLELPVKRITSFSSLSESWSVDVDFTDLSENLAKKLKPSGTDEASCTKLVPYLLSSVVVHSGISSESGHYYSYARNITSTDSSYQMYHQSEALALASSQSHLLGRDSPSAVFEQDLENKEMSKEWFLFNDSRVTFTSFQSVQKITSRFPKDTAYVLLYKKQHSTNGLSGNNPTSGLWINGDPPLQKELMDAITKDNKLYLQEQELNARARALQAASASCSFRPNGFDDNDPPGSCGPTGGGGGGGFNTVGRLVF
In short: as §1

USP39 = target: T3, USP39 (UniProt Q53GS9)
T3 sequence (whole entry): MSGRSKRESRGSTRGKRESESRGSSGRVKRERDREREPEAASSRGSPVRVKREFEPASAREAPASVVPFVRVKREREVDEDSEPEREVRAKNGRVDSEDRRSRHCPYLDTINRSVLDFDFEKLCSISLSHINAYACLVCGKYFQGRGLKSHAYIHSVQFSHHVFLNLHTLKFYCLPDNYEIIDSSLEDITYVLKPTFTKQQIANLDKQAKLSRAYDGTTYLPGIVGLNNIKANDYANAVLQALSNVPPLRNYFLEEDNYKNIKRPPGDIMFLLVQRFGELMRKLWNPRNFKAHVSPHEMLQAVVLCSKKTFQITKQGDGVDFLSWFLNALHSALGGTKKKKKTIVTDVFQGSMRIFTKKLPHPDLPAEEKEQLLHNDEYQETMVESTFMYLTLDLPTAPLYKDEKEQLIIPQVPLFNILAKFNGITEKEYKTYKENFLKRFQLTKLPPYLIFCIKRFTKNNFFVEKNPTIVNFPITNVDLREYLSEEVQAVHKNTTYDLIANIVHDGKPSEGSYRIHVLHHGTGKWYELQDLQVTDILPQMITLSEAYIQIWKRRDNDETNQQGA
In short: as §1

USP4 = target: T4, USP4 (UniProt Q13107)
T4 sequence (whole entry): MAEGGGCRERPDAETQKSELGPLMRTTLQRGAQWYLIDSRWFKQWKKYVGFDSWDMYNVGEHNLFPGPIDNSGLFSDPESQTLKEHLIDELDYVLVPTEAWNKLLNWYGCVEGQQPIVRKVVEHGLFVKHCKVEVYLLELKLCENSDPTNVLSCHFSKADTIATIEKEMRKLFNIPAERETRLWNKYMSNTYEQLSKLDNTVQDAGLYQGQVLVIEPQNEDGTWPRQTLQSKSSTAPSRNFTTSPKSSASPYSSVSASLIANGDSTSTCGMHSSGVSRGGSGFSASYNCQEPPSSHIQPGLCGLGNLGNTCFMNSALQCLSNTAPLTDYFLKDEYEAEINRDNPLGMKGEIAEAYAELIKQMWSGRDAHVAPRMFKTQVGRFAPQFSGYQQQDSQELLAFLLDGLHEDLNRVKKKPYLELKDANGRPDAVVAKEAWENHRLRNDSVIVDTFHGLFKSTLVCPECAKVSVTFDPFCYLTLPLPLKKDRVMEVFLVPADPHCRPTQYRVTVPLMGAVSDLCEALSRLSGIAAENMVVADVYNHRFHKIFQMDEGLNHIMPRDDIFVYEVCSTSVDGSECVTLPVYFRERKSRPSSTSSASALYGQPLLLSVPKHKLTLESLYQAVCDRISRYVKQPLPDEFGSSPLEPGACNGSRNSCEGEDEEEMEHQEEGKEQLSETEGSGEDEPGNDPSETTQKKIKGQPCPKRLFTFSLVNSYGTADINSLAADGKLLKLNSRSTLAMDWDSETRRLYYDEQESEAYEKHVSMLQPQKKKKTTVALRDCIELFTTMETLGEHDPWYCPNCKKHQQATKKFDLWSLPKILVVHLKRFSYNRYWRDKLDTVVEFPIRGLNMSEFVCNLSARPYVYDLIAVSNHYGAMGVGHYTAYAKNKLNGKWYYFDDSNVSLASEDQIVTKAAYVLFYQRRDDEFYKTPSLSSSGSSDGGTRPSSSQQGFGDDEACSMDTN
In short: as §1

Measured: log2 ratio of Biotin-Ahx-Ub-VS probe labelling

O=C(CCl)NC1CCN(C(=O)C2CCCCC2)CC1
inactive: USP34 0.0203 | USP36 -0.0678 | USP38 0.166 | USP39 0.187 | USP4 -0.0463
